Measurements: PubChem BioAssay AID588342 (National Center for Advancing Translational Sciences (NCATS), 2011)
In all, about 360,000 compounds went through this assay and about 25,000 (6.9%) were called active. About 9% were inconclusive and are not listed. Calls come from the whole dose curve; as a rule, active = well fitted inhibition curve with a large enough effect; inconclusive = small, poorly fitted or top-dose-only effect; inactive = flat fitted curve, though single readings scatter. Shown is part of a subset that was picked to be rich in actives.

What follows are molecules tested against Luciferin 4-monooxygenase (Photinus pyralis) (UniProt P08659) (assay: qHTS profiling assay for firefly luciferase inhibitor/activator using purifed enzyme and Km concentrations of substrates (counterscreen for miR-21 project)). Settings: purified FLuc, luminescence inhibition; series mostly up to 57.5 µM; activity change, negative = inhibition: at the top concentration.
Luciferin 4-monooxygenase (Photinus pyralis), sequence (P08659 whole entry, looked up): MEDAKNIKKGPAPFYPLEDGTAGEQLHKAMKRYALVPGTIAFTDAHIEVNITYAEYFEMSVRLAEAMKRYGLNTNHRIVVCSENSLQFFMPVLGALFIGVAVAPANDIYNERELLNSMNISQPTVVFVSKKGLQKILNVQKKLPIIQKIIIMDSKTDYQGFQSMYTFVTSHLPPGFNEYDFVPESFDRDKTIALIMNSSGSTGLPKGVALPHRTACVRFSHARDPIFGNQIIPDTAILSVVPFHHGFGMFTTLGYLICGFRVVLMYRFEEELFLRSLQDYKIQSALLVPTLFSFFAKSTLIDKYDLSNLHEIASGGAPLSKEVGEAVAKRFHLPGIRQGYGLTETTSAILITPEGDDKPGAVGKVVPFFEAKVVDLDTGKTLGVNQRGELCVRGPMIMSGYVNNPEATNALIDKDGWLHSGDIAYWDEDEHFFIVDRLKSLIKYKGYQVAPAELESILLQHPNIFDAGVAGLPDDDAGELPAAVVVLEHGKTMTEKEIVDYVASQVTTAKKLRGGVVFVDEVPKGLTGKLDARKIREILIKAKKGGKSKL
Outline: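 Biochemical qHTS of compounds, final roughly 60 µM downward over six points, against 10 nM purified firefly luciferase using Km concentrations of substrates (10 uM D-luciferin, 10 uM ATP) in Tris acetate pH 7.5 buffer; luminescence output.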
Note: nearly all actives have a fitted effect of over 55% in size.
Potency is the fitted concentration of half-maximal effect.
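Throughout, for activity change, negative = inhibition: plate controls were vehicle for no effect and reference inhibitor for full effect.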

SMILES	activity change, negative = inhibition	Potency
Cc1ccc(C(=O)Nc2ccc3c(c2)OCO3)cc1S(=O)(=O)N1CCCCC1		16.9 µM (active)
O=C(Cc1cccs1)N(CC1CCCO1)C1(C(=O)NC2CCCCC2)CCCCC1 (stereo unspecified)	-2.36% (inactive)	
CCCCCn1c(CCNC(=O)c2ccc(F)cc2)nc2ccccc21	-3.86% (inactive)	
O=C(O)c1ccccc1-c1ccccc1C(=O)Nc1cccc2ccccc12	-0.517% (inactive)	
CC(Sc1nncn1C)C(=O)Nc1ccccc1-c1ccccc1 (stereo unspecified)	1.84% (inactive)	
Cc1ccc(C2(C)NC(=O)N(CC(=O)Nc3ccccc3C(=O)N3CCCCC3)C2=O)cc1 (stereo unspecified)	0.472% (inactive)	
NC(N)=N/N=C/c1ccc(OCc2ccc(Cl)cc2Cl)cc1		16.9 µM (active)
Cn1c(=NC(=O)c2ccco2)sc2cccc(F)c21		3.38 µM (active)
Cn1cc(-c2ccccc2)cc(C#N)c1=O	2.58% (inactive)	
CCOC(=O)N1CCc2c(sc3c2C(=O)NC(c2ccccc2F)N3)C1 (stereo unspecified)	-9.86% (inactive)	
O=C(/C=C(O)/C=C/c1ccc(O)cc1)/C=C/c1ccc(O)cc1	-22.6% (inactive)	
O=C(NCC12CC3CC(CC(C3)C1)C2)c1cc2nc(-c3ccccc3)cc(C(F)(F)F)n2n1	-0.997% (inactive)	
CC1(c2ccc(Cl)cc2)NC(=O)N(CC(=O)c2ccc3c(c2)OCO3)C1=O (stereo unspecified)	-20.5% (inactive)	
O=C(N/N=C/c1ccc(Br)o1)c1cncc(Br)c1	-5.46% (inactive)	
O=C(c1ccc(Cn2cc([N+](=O)[O-])cn2)o1)N1CCCC1	14.7% (inactive)	
O=C(Cc1cccs1)Nc1nnc(SCc2ccc(F)cc2)s1	-0.623% (inactive)	
Cc1cc(NC(=O)CN2CCCC(C)C2)n(-c2nc3ccccc3s2)n1 (stereo unspecified)	-0.742% (inactive)	
O=C(OCC(=O)c1c[nH]c2ccccc12)c1cccc(O)c1		9.53 µM (active)
Cc1ccc(-n2nnnc2CNC(=O)c2ccccc2C)cc1C	-1.73% (inactive)	

SMILES	activity change, negative = inhibition	Potency
c1ccc(-c2noc(-c3cccs3)n2)nc1		3.01 µM (active)
O=C(Nc1ccon1)c1sc2ccccc2c1Cl		7.57 µM (active)
COc1ccc2[nH]c(C(=O)N3CCN(C)CC3)c(C)c2c1	-4.15% (inactive)	
CC(=O)Oc1ccc2c(c1)C(=O)c1ccccc1C2=O		8.49 µM (active)
CCOc1ccc(N2C(=O)CSC2=NC#N)cc1	-1.46% (inactive)	
Cc1ccc(O)c(NC(=O)COc2cc(C)ccc2C)c1	-4.48% (inactive)	
COc1cccc(CNC(=O)COc2cc(O)c3c(c2)OC(C)(C)CC3=O)c1	-10.3% (inactive)	
CCc1nn(CC(=O)Nc2cccc(C)c2C)c(=O)c2cc3sccc3n12	-8.3% (inactive)	
CCn1cc(C(=O)NCc2ccc(C)cc2)c(=O)c2cc(S(=O)(=O)N3CCc4ccccc4C3)ccc21	-5.12% (inactive)	
CCc1ccc(-n2nnc(-c3nc(-c4ccccc4)no3)c2C)cc1		2.13 µM (active)
CCCCCN1CC(O)=C(c2nc(-c3ccc(Cl)cc3)cs2)C1=N	-2.37% (inactive)	
C/C(=N\Nc1cccc(C(=O)O)c1)c1ccc2c(c1)Nc1ccccc1S2		7.57 µM (active)
COc1ccc(-n2nc(C(=O)NCC(=O)Nc3cccc(C)n3)c3ccccc3c2=O)cc1	2.32% (inactive)	
CCOc1cccc(CNC(=O)c2ccc(N3CCCC3)c(NC(=O)Nc3ccccc3CC)c2)c1	0.552% (inactive)	
Cc1cc(C)cc(N(CC(=O)NC2CCCC2)C(=O)CCC(=O)Nc2cc(C)on2)c1	-0.831% (inactive)	
CCOc1ccccc1C(=O)NCc1ccc2c(c1)CCN2C(=O)c1ccc(F)cc1	-15% (inactive)	
CCCCn1c(N)c(N(CC)C(=O)c2ccc(N(C)S(=O)(=O)c3ccc(C)cc3)cc2)c(=O)[nH]c1=O	3.09% (inactive)	
CCOCCCNC(=O)C(NC(=O)c1ccccc1O)c1ccccc1 (stereo unspecified)	-1.29% (inactive)	
COc1ccc(-c2nnc(SCC(=O)Nc3ccc(C(C)C)cc3)nc2-c2ccc(OC)c(OC)c2)cc1OC	4.68% (inactive)	

SMILES	activity change, negative = inhibition	Potency
CCOC(=O)c1ccc(NC(=O)c2c(NCc3cccc(OC)c3)sc3c2CCC3)cc1	0.213% (inactive)	
CCCCN(C)CCCNC(=O)CN1N=C(c2ccc(OC)cc2)CCC1=O	2.79% (inactive)	
O=C(CC1Oc2ccc(Cl)cc2NC1=O)NCc1ccccc1 (stereo unspecified)	-6.6% (inactive)	
O=C(CN1CCN(Cc2ccc(Cl)cc2)C1=O)NCc1ccc(F)cc1	-3.28% (inactive)	
Cc1ccccc1C(=O)Nc1sc2c(c1C(=O)N1CCC(C)CC1)CCCC2	-1.02% (inactive)	
COc1ccc(-c2nnc3ccc(SCc4ccccc4)nn23)cc1	5.99% (inactive)	
COc1ccc(NC(=O)C(Br)C(C)C)cc1 (stereo unspecified)	-4.38% (inactive)	
CC(C)c1ccc(NC(=O)NC2CCCCC2)cc1		6.75 µM (active)
CCOC(=O)C1CCCN(C(=O)c2ccc3c(c2)sc2nc(-c4ccc(CC)cc4)cn23)C1 (stereo unspecified)	-6.78% (inactive)	
Cc1ccc(C(=O)COC(=O)C(Cc2c[nH]c3ccccc23)NC(=O)c2ccc(Br)cc2)cc1 (stereo unspecified)	0.131% (inactive)	
CCNS(=O)(=O)c1cc(-c2nnc(Nc3cccc(C(F)(F)F)c3)c3ccccc23)ccc1C	3.64% (inactive)	
Cc1ccc(C)c(NC2=NCC(=O)N2c2ccc3c(c2)OCCO3)c1	-7.62% (inactive)	
COc1cc(Cl)ccc1OCc1cc(C(=O)N2CC[C@@H]3CCCC[C@H]3C2)no1		23.9 µM (active)
O=C(NCc1ccccc1)C(=O)NCC1OCCN1S(=O)(=O)c1ccc(Br)cc1 (stereo unspecified)	6.76% (inactive)	
CCc1ccc2oc(-c3ccc(N)cc3)nc2c1		0.19 µM (active)
CCOC(=O)c1ccc(NC(=O)Cc2cccs2)cc1		15.1 µM (active)
COc1cccc(OCc2cc(C(=O)N3CCN(C(=O)c4ccco4)CC3)no2)c1		12 µM (active)
CN(C)S(=O)(=O)c1cccc(NC(=O)COC(=O)c2cc(=O)[nH]c(=O)[nH]2)c1	1.02% (inactive)	
